The panel holds about 83,000 compounds, 20% with a hit somewhere; the sample as a whole holds those more often.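 Interpretation: 100, growth as untreated; towards 0, rising growth inhibition; 0, no net growth; 0 to -100, cell death. Compounds scoring below 10 were considered active.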 Calls of active or inactive are those of the source.
Assays:
Experiment in all cases: NCI-60 one-dose screen, 48 h (100 = growth as untreated, 0 = no growth, -100 = all killed)
Settings in all cases: 10 µM unless noted
HCT-15 colon = system: HCT-15 colon
HT29 colon = system: HT29 colon
SNB-75 CNS = system: SNB-75 CNS
SNB-19 CNS = system: SNB-19 CNS
U251 CNS = system: U251 CNS
PC-3 prostate = system: PC-3 prostate
SK-MEL-5 melanoma = system: SK-MEL-5 melanoma
UACC-62 melanoma = system: UACC-62 melanoma
LOX IMVI melanoma = system: LOX IMVI melanoma
SK-MEL-28 melanoma = system: SK-MEL-28 melanoma

Measured: growth

NC(=O)c1c(NC(=O)c2cccc(C(F)(F)F)c2F)sc2c1CCC(=O)C2
active: HCT-15 colon 7.63% | HT29 colon 8.55% | SK-MEL-5 melanoma -3.83%
inactive: SNB-75 CNS 40.2% | SNB-19 CNS 18% | U251 CNS 15.9% | PC-3 prostate 17.9% | UACC-62 melanoma 11.1% | LOX IMVI melanoma 19.2% | SK-MEL-28 melanoma 33.9%

COc1ccc(NC2=C(Cl)C(=O)C(C)=C(C)C2=O)cc1
inactive: HCT-15 colon 94.8% | HT29 colon 106% | SNB-75 CNS 71.7% | SNB-19 CNS 95.2% | U251 CNS 88.6% | PC-3 prostate 74.7% | SK-MEL-5 melanoma 97.7% | UACC-62 melanoma 91% | LOX IMVI melanoma 65.8% | SK-MEL-28 melanoma 103%

Clc1ccccc1/C=C/c1nn2c(-c3ccncc3)nnc2s1
inactive: HCT-15 colon 96.4% | HT29 colon 111% | SNB-75 CNS 105% | SNB-19 CNS 99.6% | U251 CNS 106% | PC-3 prostate 97.2% | SK-MEL-5 melanoma 99.3% | UACC-62 melanoma 94.3% | LOX IMVI melanoma 98.1% | SK-MEL-28 melanoma 103%

CN1CCN(c2ccc3c(C(N)=O)c(NC(=O)c4ccc(C(C)(C)C)cc4)sc3c2)CC1
active: LOX IMVI melanoma -53.3%
inactive: HCT-15 colon 16.4% | HT29 colon 20.4% | SNB-75 CNS 81.6% | SNB-19 CNS 76.2% | U251 CNS 59.1% | PC-3 prostate 79.2% | SK-MEL-5 melanoma 89.7% | UACC-62 melanoma 99.5% | SK-MEL-28 melanoma 90%

Cc1[nH]nc2ccc(-c3nc4cnc(N5CCN(C)CC5)cn4c3Nc3ccc(F)cc3Br)cc12
active: HT29 colon 4.1% | LOX IMVI melanoma -10.4%
inactive: HCT-15 colon 27.8% | SNB-75 CNS 82.7% | SNB-19 CNS 45.4% | U251 CNS 14.4% | PC-3 prostate 47.6% | SK-MEL-5 melanoma 75.4% | UACC-62 melanoma 17.9% | SK-MEL-28 melanoma 62.8%

O=c1oc2ccc(-c3ccc(F)cc3F)cc2c(=O)n1-c1cccc(C(F)(F)F)c1
inactive: HT29 colon 91.3% | SNB-75 CNS 15.5% | U251 CNS 10.2% | SK-MEL-28 melanoma 23.4%
active: HCT-15 colon 9.93% | SNB-19 CNS 9.99% | PC-3 prostate 6.82% | SK-MEL-5 melanoma -72.4% | UACC-62 melanoma -6.07% | LOX IMVI melanoma 0.939%

CC(=O)Nc1ccc(C)c(Nc2cc(-c3ccc(-n4cccn4)cc3)[nH]n2)c1
inactive: HCT-15 colon 41.3% | HT29 colon 27.8% | SNB-75 CNS 64.2% | SNB-19 CNS 45.7% | U251 CNS 42.5% | PC-3 prostate 65.3% | SK-MEL-5 melanoma 53.6% | UACC-62 melanoma 46.7% | LOX IMVI melanoma 60% | SK-MEL-28 melanoma 61%

CCCCCCNC(=O)Oc1ccc(/C(=C(\C)c2ccc(Cl)cc2)c2ccc(OCCN(C)C)cc2)cc1
inactive: SNB-75 CNS 75.8% | SNB-19 CNS 60.8% | U251 CNS 46% | PC-3 prostate 56% | SK-MEL-5 melanoma 47.9% | UACC-62 melanoma 84.7% | SK-MEL-28 melanoma 75%
active: HCT-15 colon 7.58% | HT29 colon 5.99% | LOX IMVI melanoma -67.8%

Cc1cc(C(=O)Nc2ccc(SC#N)cc2)c(C)o1
active: LOX IMVI melanoma -41.2%
inactive: HCT-15 colon 82.1% | HT29 colon 106% | SNB-75 CNS 104% | SNB-19 CNS 90.7% | U251 CNS 76% | PC-3 prostate 73.9% | SK-MEL-5 melanoma 99.6% | UACC-62 melanoma 93.1% | SK-MEL-28 melanoma 104%

Cc1cc2nc(C(Cl)Cl)nc(-c3ccco3)n2n1
inactive: HCT-15 colon 72% | HT29 colon 37.2% | SNB-75 CNS 94.5% | SNB-19 CNS 62.8% | U251 CNS 53.8% | PC-3 prostate 73% | SK-MEL-5 melanoma 97.8% | UACC-62 melanoma 78.2% | LOX IMVI melanoma 93.4% | SK-MEL-28 melanoma 87.6%

Nc1n[nH]c2cccc(C#Cc3cccc(NC(=O)c4cccc(OC(F)(F)F)c4)c3)c12
inactive: HCT-15 colon 41.3% | HT29 colon 36.1% | SNB-75 CNS 47.7% | SNB-19 CNS 81.3% | U251 CNS 59.3% | PC-3 prostate 68.3% | SK-MEL-5 melanoma 80.9% | UACC-62 melanoma 30.1% | LOX IMVI melanoma 16.9% | SK-MEL-28 melanoma 30.3%

COc1cc(CNC(=O)/C=C/c2ccccc2)ccc1OCC(=O)NO
inactive: HCT-15 colon 101% | HT29 colon 104% | SNB-75 CNS 85.3% | SNB-19 CNS 98.9% | U251 CNS 101% | PC-3 prostate 91% | SK-MEL-5 melanoma 100% | UACC-62 melanoma 92.3% | LOX IMVI melanoma 91.9% | SK-MEL-28 melanoma 107%

Cc1ccc(-c2cc(-c3ccc(N(C)C)cc3)n3c(n2)nc2ccccc23)cc1
inactive: HCT-15 colon 56.6% | HT29 colon 65.8% | SNB-75 CNS 94% | SNB-19 CNS 50.2% | U251 CNS 56.7% | PC-3 prostate 47.8% | UACC-62 melanoma 35% | LOX IMVI melanoma 83.5% | SK-MEL-28 melanoma 52.9%
active: SK-MEL-5 melanoma -37.6%

O=c1oc2ccc(-c3ccc(F)cc3F)cc2c(=O)n1-c1ccc(F)c(F)c1
active: HCT-15 colon 3.09% | SK-MEL-5 melanoma -77.4% | UACC-62 melanoma -12.8%
inactive: HT29 colon 88.8% | SNB-75 CNS 14.9% | SNB-19 CNS 12.2% | U251 CNS 11.9% | PC-3 prostate 13.3% | LOX IMVI melanoma 17.8% | SK-MEL-28 melanoma 19.9%

C=C(C)[C@@H]1CC[C@]2(C(=O)NCCCN(CCC#N)CCC#N)CC[C@]3(C)[C@H](CC[C@@H]4[C@@]5(C)CCC(=O)C(C)(C)[C@@H]5CC[C@]43C)[C@@H]12
inactive: HCT-15 colon 96.4% | HT29 colon 106% | SNB-75 CNS 99.9% | SNB-19 CNS 88.9% | U251 CNS 97.7% | PC-3 prostate 93.1% | SK-MEL-5 melanoma 99.1% | UACC-62 melanoma 88.3% | LOX IMVI melanoma 99.3% | SK-MEL-28 melanoma 104%

CC(=O)Nc1ccc(NC(=O)Nc2cccc(-c3nc(-c4ccc(NC(=O)c5cccs5)cc4Cl)no3)c2)cc1C(F)(F)F
inactive: HCT-15 colon 20.2%
active: HT29 colon -36.4% | SNB-75 CNS -73.2% | SNB-19 CNS -33.7% | U251 CNS -57.4% | PC-3 prostate -64.5% | SK-MEL-5 melanoma -77.8% | UACC-62 melanoma -82.4% | LOX IMVI melanoma -88% | SK-MEL-28 melanoma -90.1%

O=C1c2c(c3c4ccc(Br)cc4oc3c3[nH]c4ccccc4c23)C(=O)N1CCO
inactive: HCT-15 colon 53% | HT29 colon 58.3% | SNB-75 CNS 88.7% | SNB-19 CNS 32.8% | U251 CNS 23.5% | PC-3 prostate 51.6% | SK-MEL-5 melanoma 17.3% | UACC-62 melanoma 23.5% | SK-MEL-28 melanoma 70.2%
active: LOX IMVI melanoma 7.54%

CN1CCN(c2ccc(NC(=O)Nc3ccc4c(ccn4-c4cccc(C(N)=O)n4)c3)cc2C(F)(F)F)CC1
active: HCT-15 colon 3.6% | HT29 colon 5.77% | LOX IMVI melanoma -27.7% | SK-MEL-28 melanoma -53.6%
inactive: SNB-75 CNS 82.2% | SNB-19 CNS 53.2% | U251 CNS 33.8% | PC-3 prostate 50.9% | SK-MEL-5 melanoma 75% | UACC-62 melanoma 94.1%

COc1ccc(C2CC(c3ccc(Nc4nc(NCCO)nc(Nc5ccc(Cl)cc5)n4)cc3)=Nc3c(N)nc(N)nc3N2)cc1 (stereo not given)
inactive: HCT-15 colon 14.1% | HT29 colon 54.8% | SNB-75 CNS 117% | SNB-19 CNS 76.8% | U251 CNS 66.4% | PC-3 prostate 63.1% | SK-MEL-5 melanoma 59.8% | UACC-62 melanoma 107% | LOX IMVI melanoma 12.9% | SK-MEL-28 melanoma 119%

CCN1C(=O)N(CC)C2SC(N/N=C/c3ccccc3F)=NC21 (stereo not given)
inactive: HCT-15 colon 16.2% | SNB-75 CNS 21.5% | SNB-19 CNS 24.6% | U251 CNS 16.4% | PC-3 prostate 29.8% | SK-MEL-5 melanoma 11.1% | UACC-62 melanoma 37.6% | LOX IMVI melanoma 15.6% | SK-MEL-28 melanoma 54.8%
active: HT29 colon 0.675%

Cc1ccc(NC(=O)c2ccc(CN3CCN(C)CC3)c(I)c2)cc1Oc1ccc(-c2[nH]nc3ncnc(N)c23)cc1
active: HCT-15 colon -54.1% | HT29 colon -71.1% | U251 CNS -59.8% | LOX IMVI melanoma -86.5% | SK-MEL-28 melanoma -84.6%
inactive: SNB-75 CNS 100% | SNB-19 CNS 96.5% | PC-3 prostate 75.2% | SK-MEL-5 melanoma 62.6% | UACC-62 melanoma 85%

O=C(Nc1ccc(F)cc1)c1cc(-c2ccc(F)cc2F)ccc1O
active: SNB-75 CNS 7.01% | SNB-19 CNS 8.06% | U251 CNS 6.63% | PC-3 prostate 5.81% | SK-MEL-5 melanoma -63.9% | UACC-62 melanoma 5.12% | LOX IMVI melanoma 4.96%
inactive: HCT-15 colon 11.4% | HT29 colon 101% | SK-MEL-28 melanoma 21.9%

O=C(NCCCNc1cc(-c2cn(-c3ccccc3)nc2-c2cccc(O)c2)ccn1)Nc1ccc(F)cc1
inactive: SNB-19 CNS 26.9% | PC-3 prostate 16%
active: HCT-15 colon -11.7% | HT29 colon 3.6% | SNB-75 CNS 6.84% | U251 CNS 3.22% | SK-MEL-5 melanoma -55% | UACC-62 melanoma 8.05% | LOX IMVI melanoma 6.07% | SK-MEL-28 melanoma -61.3%

N#Cc1c(NC(=O)c2ccccc2C(F)(F)F)sc2c1CCC(=O)C2
active: HCT-15 colon -32.3% | HT29 colon 8.88% | SK-MEL-5 melanoma -75.5% | UACC-62 melanoma -26.9% | LOX IMVI melanoma 6.27% | SK-MEL-28 melanoma -14.9%
inactive: SNB-75 CNS 20.1% | SNB-19 CNS 15.5% | U251 CNS 16.3% | PC-3 prostate 13%

C=CCn1c(SCC(=O)Nc2cccc(C(=O)/C=C/c3ccccc3)c2)nc2ccccc2c1=O
inactive: HCT-15 colon 57.9% | HT29 colon 14.7% | SNB-75 CNS 82.1% | SNB-19 CNS 77.1% | U251 CNS 46.7% | PC-3 prostate 77.4% | SK-MEL-5 melanoma 98.6% | UACC-62 melanoma 86.3% | LOX IMVI melanoma 24.4% | SK-MEL-28 melanoma 95.4%

CC(C)=CCc1c(O)c(CC=C(C)C)c2c(c1O)C(=O)C1=C[C@@H]3C[C@H]4C(C)(C)O[C@@](C/C=C(\C)C(=O)O)(C3=O)[C@@]14O2
inactive: SNB-75 CNS 33.7% | SNB-19 CNS 41.6% | PC-3 prostate 11.3%
active: HCT-15 colon -30% | HT29 colon -11.1% | U251 CNS -71.9% | SK-MEL-5 melanoma -94.9% | UACC-62 melanoma -22.3% | LOX IMVI melanoma -97% | SK-MEL-28 melanoma -11.2%
